# Laboratory results: PubChem BioAssay (EPA / NIEHS)
# Results filed as inconclusive are left out. Activity calls are given as the source filed them. Rule for the calls: active = hit-call score of the fitted dose curve at least 0.9, where 1 is the maximum; inconclusive = response in the unintended direction; inactive = score below 0.9.
# Columns and labels:
# [1] = ATG_XTT_Cytotoxicity: Cytotoxicity Assessment in the Attagene TRANS-FACTORIAL HepG2 Assay (AID 2283584);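 for AC50: XTT signal for cell number as viability in transfected HepG2 cells; cells exposed to compound for 24 h before reading; active means loss of viability signal versus DMSO baseline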
# How it was run: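 Transfect HepG2 with GAL4-UAS reporter units, dose compound, incubate 24 h, then measure viable cell number by XTT. Fit concentration response against DMSO baseline.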
# [2] = TOX21_p53_BLA_p2_viability: Viability Assessment in the Tox21 HCT-116 p53 Agonism Beta-lactamase Assay, Phase 2 (AID 2283591);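 note: compound exposure lasted 16 h at 37 °C; actives lower the ATP signal meaning cytotoxicity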
# How it was run: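 Cytotoxicity readout: CellTiter-Glo ATP luminescence, 30 min at room temperature, after the beta-lactamase read. Cells were HCT116 exposed 16 h at 37C to compounds pin-transferred at 217-fold dilution from DMSO stocks.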
# [3] = target: Cellular tumor antigen p53 (Homo sapiens) (UniProt P04637); experiment: TOX21_p53_BLA_p2_ratio: Tox21 HCT-116 p53 Agonism Beta-lactamase Assay, Ratio, Phase 2 (AID 2283592)
# Cellular tumor antigen p53 (Homo sapiens), sequence (P04637 whole entry, looked up): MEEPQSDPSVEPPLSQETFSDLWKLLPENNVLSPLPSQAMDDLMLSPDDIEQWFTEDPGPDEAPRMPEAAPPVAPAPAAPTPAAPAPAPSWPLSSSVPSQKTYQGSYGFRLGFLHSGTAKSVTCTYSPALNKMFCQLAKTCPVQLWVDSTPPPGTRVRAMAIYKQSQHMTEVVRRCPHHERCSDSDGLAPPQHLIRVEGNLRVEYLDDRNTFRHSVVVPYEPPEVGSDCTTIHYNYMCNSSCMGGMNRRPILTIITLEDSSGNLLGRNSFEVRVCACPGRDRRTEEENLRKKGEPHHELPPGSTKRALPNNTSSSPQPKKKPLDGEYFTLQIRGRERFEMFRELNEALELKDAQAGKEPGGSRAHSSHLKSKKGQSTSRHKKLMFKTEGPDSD
# How it was run: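 Cleaved-to-uncleaved substrate ratio (460 vs 530 nm) measured in HCT116 cells with an inducible beta-lactamase reporter linked to p53 activity. Compounds incubated 16 h at 37C before 2 h room-temperature CCF4-AM loading.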
# [4] = TOX21_p53_BLA_p3_viability: Viability Assessment in the Tox21 HCT-116 p53 Agonism Beta-lactamase Assay, Phase 3 (AID 2283593);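 note: cells exposed to compound for 16 h before reading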
# How it was run: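 Cellular ATP was quantified by CellTiter-Glo luminescence, read after 30 min at room temperature. Beforehand, HCT116 cells (4000/well) received compound 5 h post-seeding, 217-fold diluted from DMSO, then incubated 16 h at 37C.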
# [5] = target: Cellular tumor antigen p53 (Homo sapiens) (UniProt P04637); experiment: TOX21_p53_BLA_p3_ratio: Tox21 HCT-116 p53 Agonism Beta-lactamase Assay, Ratio, Phase 3 (AID 2283596)
# How it was run: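 Cells were seeded at 4000/well, rested 5 h at 37C, then dosed with DMSO compound solutions (217-fold dilution) for 16 h. CCF4-AM substrate was loaded for 2 h at room temperature, and the 460/530 nm emission ratio was fitted for gain of signal versus DMSO.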
# [6] = TOX21_p53_BLA_p4_viability: Viability Assessment in the Tox21 HCT-116 p53 Agonism Beta-lactamase Assay, Phase 4 (AID 2283597);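 note: hits lower the luminescence signal meaning cytotoxicity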
# How it was run: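 Viability is taken as cellular ATP: after 16 h compound exposure of HCT116 cells and a 2 h room-temperature CCF4-AM substrate step, CellTiter-Glo reagent is added and luminescence is measured 30 min later.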
# [7] = target: Cellular tumor antigen p53 (Homo sapiens) (UniProt P04637); experiment: TOX21_p53_BLA_p5_ratio: Tox21 HCT-116 p53 Agonism Beta-lactamase Assay, Ratio, Phase 5 (AID 2283599)
# How it was run: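 Beta-lactamase reporter ratio (blue 460 nm over green 530 nm, 405 nm excitation) after 2 h CCF4-AM loading, in HCT-116 cells exposed 16 h at 37 C to compounds pinned at 217-fold dilution. Increases relative to DMSO baseline scored.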
# [8] = TOX21_p53_BLA_p5_viability: Viability Assessment in the Tox21 HCT-116 p53 Agonism Beta-lactamase Assay, Phase 5 (AID 2283600)
# How it was run: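 Viability is taken from cellular ATP content, measured by luciferase luminescence in the same wells after the beta-lactamase ratio read. Cells are seeded at 4000 per well and exposed to DMSO-dissolved compounds, diluted 217-fold, for 16 h.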
structure (smiles),measurement,setting,value
CC1OC1C1CCC2(C)OC2C1 (stereo unspecified),outcome,[1],inactive
same,outcome,[2],inactive
same,outcome,[3],inactive
same,outcome,[4],inactive
same,outcome,[5],inactive
same,outcome,[6],inactive
same,outcome,[7],inactive
CC(C)c1ccc2c(C(C)C)cc(C(C)C)c(S(=O)(=O)O)c2c1,outcome,[1],inactive
same,outcome,[2],inactive
same,outcome,[3],inactive
same,outcome,[4],inactive
same,outcome,[5],inactive
same,AC50,[6],89.7 µM (active)
same,outcome,[7],inactive
same,outcome,[8],inactive
CC(C)c1ccc2c(c1)CC[C@H]1[C@](C)(CN)CCC[C@]21C,AC50,[1],9.98 µM (active)
same,AC50,[2],42.6 µM (active)
same,AC50,[3],47.1 µM (active)
same,AC50,[4],32.3 µM (active)
same,AC50,[5],72.5 µM (active)
same,AC50,[6],49.6 µM (active)
same,AC50,[7],78.5 µM (active)
same,AC50,[8],63.5 µM (active)
CC(=O)Nc1ccc2c(c1)Cc1cc(NC(C)=O)ccc1-2,outcome,[1],inactive
same,outcome,[2],inactive
same,outcome,[3],inactive
same,outcome,[4],inactive
same,outcome,[5],inactive
same,outcome,[6],inactive
same,outcome,[7],inactive
NCCCN1CCN(CCCN)CC1,outcome,[1],inactive
same,outcome,[2],inactive
same,outcome,[3],inactive
same,outcome,[4],inactive
same,outcome,[5],inactive
same,outcome,[6],inactive
same,outcome,[7],inactive
OC1CCCCCCCCCCC1,outcome,[1],inactive
same,outcome,[2],inactive
same,outcome,[3],inactive
same,outcome,[4],inactive
same,outcome,[5],inactive
same,outcome,[6],inactive
same,outcome,[7],inactive
same,outcome,[8],inactive
CC1(C)O[C@@H]2C[C@H]3[C@@H]4C[C@H](F)C5=CC(=O)CC[C@]5(C)[C@H]4[C@@H](O)C[C@]3(C)[C@]2(C(=O)CO)O1,outcome,[1],inactive
same,outcome,[2],inactive
same,outcome,[3],inactive
same,outcome,[4],inactive
same,outcome,[5],inactive
same,outcome,[6],inactive
same,outcome,[7],inactive
same,outcome,[8],inactive
Cc1cccc(N(C)C(=S)Oc2ccc3ccccc3c2)c1,outcome,[1],inactive
same,outcome,[2],inactive
same,outcome,[3],inactive
same,outcome,[4],inactive
same,outcome,[5],inactive
same,outcome,[6],inactive
same,outcome,[7],inactive
same,outcome,[8],inactive
O=C(Nc1ccccc1)c1ccccc1O,outcome,[1],inactive
same,outcome,[2],inactive
same,AC50,[3],57 µM (active)
same,outcome,[4],inactive
same,outcome,[5],inactive
same,outcome,[6],inactive
same,outcome,[7],inactive
same,outcome,[8],inactive
O=C1c2cccc(O)c2C(=O)c2c(O)cc(CO)cc21,outcome,[1],inactive
same,outcome,[2],inactive
same,AC50,[3],31.7 µM (active)
same,outcome,[4],inactive
same,outcome,[5],inactive
same,outcome,[6],inactive
same,AC50,[7],33.3 µM (active)
same,outcome,[8],inactive
[Cl][In]([Cl])[Cl],outcome,[1],inactive
same,outcome,[2],inactive
same,outcome,[3],inactive
same,outcome,[4],inactive
same,outcome,[5],inactive
same,outcome,[6],inactive
same,outcome,[7],inactive
same,outcome,[8],inactive
CC(C)C1=CC2=CC[C@@H]3[C@](C)(CCC[C@@]3(C)C(=O)O)[C@H]2CC1,outcome,[1],inactive
same,AC50,[2],58.9 µM (active)
same,outcome,[3],inactive
same,outcome,[4],inactive
same,outcome,[5],inactive
same,outcome,[6],inactive
same,outcome,[7],inactive
same,outcome,[8],inactive
C=CC(=O)OCCC(=O)O,outcome,[1],inactive
same,outcome,[2],inactive
same,outcome,[3],inactive
same,outcome,[5],inactive
CC1=NC(C)OC1C (stereo unspecified),outcome,[1],inactive
same,outcome,[2],inactive
same,outcome,[3],inactive
same,outcome,[4],inactive
same,outcome,[7],inactive
same,outcome,[8],inactive
O=C1c2ccccc2C(=O)C1c1nc2ccccc2c(Br)c1O,outcome,[1],inactive
same,outcome,[2],inactive
same,outcome,[3],inactive
same,outcome,[4],inactive
same,outcome,[6],inactive
same,outcome,[8],inactive
O=C1CCCC1,outcome,[1],inactive
same,outcome,[2],inactive
same,outcome,[3],inactive
same,outcome,[5],inactive
same,outcome,[6],inactive
same,outcome,[7],inactive
same,outcome,[8],inactive
CC=CC(=O)N(CC)c1ccccc1C,outcome,[1],inactive
same,outcome,[2],inactive
same,outcome,[3],inactive
same,outcome,[5],inactive
same,outcome,[6],inactive
same,outcome,[7],inactive
O=C1C(N(CO)C(=O)NCO)N(CO)C(=O)N1CO (stereo unspecified),outcome,[1],inactive
same,outcome,[2],inactive
same,outcome,[3],inactive
same,outcome,[4],inactive
same,outcome,[5],inactive
same,outcome,[8],inactive
Cc1c(C)c([N+](=O)[O-])c(C(C)(C)C)c([N+](=O)[O-])c1C,outcome,[1],inactive
same,outcome,[2],inactive
same,outcome,[3],inactive
same,outcome,[4],inactive
same,outcome,[6],inactive
same,outcome,[7],inactive
CCOC(=O)CC,outcome,[1],inactive
same,outcome,[2],inactive
same,outcome,[3],inactive
same,outcome,[4],inactive
same,outcome,[7],inactive
same,outcome,[8],inactive
COC(=O)c1ccc2cc(C(=O)OC)ccc2c1,outcome,[1],inactive
same,outcome,[2],inactive
same,outcome,[3],inactive
same,outcome,[4],inactive
same,outcome,[6],inactive
same,outcome,[7],inactive
same,outcome,[8],inactive
CCCNC(=O)NS(=O)(=O)c1ccc(Cl)cc1,outcome,[1],inactive
same,outcome,[2],inactive
same,outcome,[3],inactive
same,outcome,[4],inactive
same,outcome,[5],inactive
same,outcome,[6],inactive
same,outcome,[8],inactive
CC(=O)c1ccc[nH]1,outcome,[1],inactive
same,outcome,[2],inactive
same,outcome,[3],inactive
same,outcome,[5],inactive
same,outcome,[6],inactive
same,outcome,[7],inactive
O=C1CCCCCCCCCCCCCCCO1,outcome,[1],inactive
same,outcome,[2],inactive
same,outcome,[3],inactive
same,outcome,[4],inactive
same,outcome,[5],inactive
same,outcome,[8],inactive
